Assay outcomes deposited in PubChem BioAssay by several laboratories.
In the library only some 1.6% were active in any assay of this set; here they are far more common.
PME-1 primary – blocks human protein phosphatase methylesterase 1. Q9Y570. recombinant PME-1, FP-Rh probe fluorescence polarization. inhibition, % at 5.9 µM. actives 0.53% (n = 320,000);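 active = inhibition above the campaign mean of all compounds plus 3 SD, cut at about 26% in these data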;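 also: competitive labeling of PME-1 active site by serine hydrolase directed probe; 0% = PME-1 with DMSO and 100% = wells lacking PME-1 enzyme; inhibitors block probe labeling so polarization falls and inhibition rises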
MEX-5 binding – C. elegans MEX-5 TCR-2 RNA binding activity; actives 0.38% (n = 300,000); MEX-5/FITC-TCR2 RNA binding, fluorescence polarization; stronger effect = lower value; Q9XUB2; AID 1832; activity score (negative = inhibition of binding), % at 10 µM;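 active = inhibition past about -25% in most replicates, and total fluorescence under double the plate's negative control median, limit read from the data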;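 also: 0% = DMSO and -100% = 5 µM competing unlabeled TCR2 RNA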
LYPLA1 counter – counter-screen for PME1 inhibitors: inhibitors of human LYPLA1 | recombinant LYPLA1, FP-Rh probe fluorescence polarization | inhibition, % at 5.9 µM | AID 2174 | O75608 | actives 0.16% (n = 320,000);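 active = inhibition above the mean of all tested compounds plus 3 SD, set per campaign, cut at about 14% in these data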;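 also: inhibitors block serine hydrolase probe labeling of LYPLA1 so polarization falls; 0% = enzyme with DMSO and 100% = wells lacking LYPLA1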
Fam108B counter – counter-screen for RBBP9 inhibitors: inhibitors of mouse Fam108B; recombinant Fam108B, FP-Rh probe fluorescence polarization; inhibition, % at 9.51 µM; actives 0.33% (n = 300,000);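 active = inhibition above the screen mean inhibition plus 3 SD, computed separately per campaign, cut at about 18% in these data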;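 also: inhibitors lower polarization as less probe binds the enzyme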
LYPLA2 inh – blocks human lysophospholipase 2, a PME1 counter-screen | actives 0.38% (n = 320,000) | recombinant LYPLA2, FP-Rh probe fluorescence polarization | inhibition, % at 5.9 µM | AID 2177;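 active = inhibition above the screen-wide mean plus 3 SD, limit set per campaign, cut at about 26% in these data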;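 also: 0% = LYPLA2 with DMSO and 100% = wells lacking LYPLA2 enzyme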
PREPL inhibitor – inhibitors of human prolyl oligopeptidase-like enzyme PREPL | recombinant PREPL, fluorescence polarization activity-based probe | inhibition, % at 5.96 µM | actives 0.68% (n = 320,000) | AID 2751; in the data active = inhibition above about 43%;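 also: 0% = enzyme with DMSO and 100% = wells lacking enzyme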
Target sequence (Q4J6C6 whole entry, looked up): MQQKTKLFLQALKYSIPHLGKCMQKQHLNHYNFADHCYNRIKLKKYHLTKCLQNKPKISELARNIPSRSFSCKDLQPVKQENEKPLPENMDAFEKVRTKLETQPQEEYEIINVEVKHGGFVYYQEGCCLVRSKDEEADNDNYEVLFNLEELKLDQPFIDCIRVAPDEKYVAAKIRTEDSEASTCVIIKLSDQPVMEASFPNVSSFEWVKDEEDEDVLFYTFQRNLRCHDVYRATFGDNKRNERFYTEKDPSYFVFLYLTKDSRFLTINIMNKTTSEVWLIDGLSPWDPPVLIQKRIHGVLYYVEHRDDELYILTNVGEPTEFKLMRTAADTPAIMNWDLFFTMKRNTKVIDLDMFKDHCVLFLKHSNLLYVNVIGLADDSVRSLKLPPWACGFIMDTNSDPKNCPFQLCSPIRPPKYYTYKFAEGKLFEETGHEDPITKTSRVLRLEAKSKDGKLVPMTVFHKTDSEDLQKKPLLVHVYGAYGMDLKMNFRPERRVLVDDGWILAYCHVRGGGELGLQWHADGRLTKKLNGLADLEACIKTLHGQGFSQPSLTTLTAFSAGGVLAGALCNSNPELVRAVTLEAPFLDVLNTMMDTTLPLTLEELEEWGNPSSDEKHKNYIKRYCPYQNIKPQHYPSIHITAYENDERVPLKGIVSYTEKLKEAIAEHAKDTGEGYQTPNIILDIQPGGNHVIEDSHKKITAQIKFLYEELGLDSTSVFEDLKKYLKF
LYPLA1 confirm – LYPLA1 (human) inhibition, confirmation counter-screen. inhibition, % at 5.9 µM. recombinant LYPLA1, FP-Rh probe fluorescence polarization. shares compounds with LYPLA1 counter. actives 69% (n = 480);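 active = mean inhibition across replicates above the hit cutoff set in the primary screen, cut at about 15% in these data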;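 also: loss of FP-Rh probe labeling of LYPLA1 seen as lower polarization; 0% = LYPLA1 with DMSO and 100% = wells lacking LYPLA1 enzyme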
* = called active by the depositor; / = no result shown; ! = not active in a repeat.

SMILES	PME-1 primary	MEX-5 binding	LYPLA1 counter	Fam108B counter	LYPLA2 inh	PREPL inhibitor	LYPLA1 confirm
CCOC(=O)C1=CC[C@H]2c3c(c4ccccc4n3C)C(=O)C1N2C	1	/	-1	/	5	7	/
C=C[C@]1(C)C[C@@H](OC(=O)CSCCN(CC)CC)[C@]2(C)C(C)CC[C@]3(CCC(=O)[C@H]32)[C@@H](C)[C@@H]1O (stereo partly drawn)	-3	1	15*!	2	0	30	3
COc1ccc(S(=O)(=O)Nc2ccc(Cc3ccncc3)cc2)cc1OC	15	2	20*	4	1	7	28*
CNc1oc(-c2cccc3ccccc23)nc1C#N	6	-2	17*	6	7	11	5
Cc1onc(-c2ccccc2Cl)c1C(=O)NCc1ccc2c(c1)cc(C)n2C	23	0	16*	8	22	30	13
CCn1c(CSc2nc3ccccc3[nH]2)nc2cc(C(=O)O)ccc21	19	/	20*	12	24	15	14
CC(C)(C)c1ccc(CNc2cc(N3CCOCC3)ccc2[N+](=O)[O-])cc1	-4	-6	-2	0	-4	6	/
COc1ccccc1/C=C/C=N/N1CCN(Cc2ccc(Cl)cc2)CC1	1	2	19*	0	21	28	26*
COc1ccc(NC(=O)C2CCC(CNc3c(N4CCCCC4)c(=O)c3=O)CC2)cc1OC (stereo not drawn)	-1	-2	17*	-3	2	1	21*
O=C(NC1CC1)c1c[nH]c2ccc(S(=O)(=O)Nc3cccc(C(F)(F)F)c3)cc2c1=O	-1	-1	14*	-2	-8	-3	6
CSc1ccc(C2NC(=O)c3ccccc3N2)cc1 (stereo not drawn)	6	1	0	-1	6	-1	/
CCOC(=O)C1(O)CSc2nc3sc(C(=O)O)c(C)c3c(=O)n21 (stereo not drawn)	4	0	14*	-2	13	9	5
CCN1CCN(c2nc3c(c(=O)[nH]c(=O)n3C)n2CCSc2nc3ccccc3s2)CC1	-3	-1	1	-3	1	40	/
CC(=O)c1ccc(N2CCN(C(=O)c3cccc(Oc4ccccc4)c3)CC2)cc1	4	-1	48*	0	67*	-32	62*
COc1cc(CNc2ccc(O)cc2)cc(Br)c1OCc1ccccc1F	42*	0	18*	9	18	7	-1
COc1cc(OC)cc(-c2c(C#Cc3ccsc3)c3cc(-c4ccc(C(N)=O)cc4)ccc3n2C)c1	-23	/	-17	/	-36	13	/
Cc1cc(O)ccc1N/C=C1\CCCC1=O	24	-1	19*	8	15	33	3
CCCCC(=O)NC(c1ccc(OC)c(OC)c1)c1c(O)ccc2ccccc12 (stereo not drawn)	6	1	-2	-3	-2	8	/
CNc1ccc(/C=C(\CCC(=O)O)c2nc3ccccc3s2)cc1[N+](=O)[O-]	25	-2	16*	13	11	24	22*
COC(=O)c1ccccc1-c1ccc(/C=N/NC(=O)c2cc3ccccc3o2)o1	-10	-1	-18	-3	-14	15	/
CCN(CC)c1ccc(/C=C(\C#N)C(N)=S)cc1	2	8	1	-2	-2	-1	/
Cc1nn(-c2ccccc2)c(N2CCCC2)c1/C=N/Nc1ccc(S(N)(=O)=O)cc1[N+](=O)[O-]	16	1	20*	11	10	27	42*
O=C(O)CCCCCCCCCCCc1ccccc1	0	-3	18*	3	26	5	27*
O=C(CN1CCN(C(=O)c2ccco2)CC1)Nc1cc(C(F)(F)F)ccc1Cl	0	-4	91*	-3	11	4	92*
CC(C)Cn1c(=O)c2c(c3ccccc31)OC(C)C(=O)N2 (stereo not drawn)	/	-2	/	/	/	/	/
SMILES	PME-1 primary	MEX-5 binding	LYPLA1 counter	Fam108B counter	LYPLA2 inh	PREPL inhibitor	LYPLA1 confirm
C/C(=N/NS(=O)(=O)c1ccc(Br)cc1)c1ccc(C)o1	0	1	0	4	2	4	/
COc1cccc(N2CC(NS(=O)(=O)c3ccc4ccccc4c3)CC2=O)c1 (stereo not drawn)	16	-2	-1	2	2	-15	/
CC(NC(=O)c1ccco1)C(=O)N1CCN(c2cccc(C(F)(F)F)c2)CC1 (stereo not drawn)	11	/	34*	/	17	16	45*
CC(C)CNC(=O)c1cccc(NC(=O)c2ccc3c(c2)C(=O)N(C)C3=O)c1	3	-4	26*	0	15	-11	27*
O=C(Nc1nnc2n1CCS2)c1ccco1	-3	1	-6	1	-10	0	/
Cc1ccc(C2CC(=O)Oc3cc(O)ccc32)cc1 (stereo not drawn)	23	-21	22*	15	23	15	18*
CCOC(=O)C[C@H]1c2ccc(C(F)(F)F)cc2S(=O)(=O)N1C(C)(C)C	5	0	-1	2	-3	6	/
N#Cc1c[nH]n2c(=O)cc(Cc3ccccc3)nc12	4	-1	-2	-3	0	13	/
COC/C=C/C1=CC2=CC(=O)C(C)(OC(=O)c3cnc4ccccc4n3)C(=O)C2=CO1 (stereo not drawn)	15	-42*	22*	15	9	8	-2
COc1ccccc1-c1csc(-n2ncc(C#N)c2N)n1	-10	-2	22*	-11	24	-3	40*
COC(=O)c1ccc(Oc2ccc(S(=O)(=O)N3CCCCC3)cc2N)cc1	3	4	26*	-1	17	5	47*
N#Cc1c(NC(=O)CSc2nc(N)cc(=O)[nH]2)sc2c1CCCC2	2	2	46*	0	14	7	47*
Cc1ccsc1C1Nc2ccc3ncccc3c2C2=C1C(=O)CCC2 (stereo not drawn)	16	/	28*	-1	1	23	31*
N#Cc1c(NC(=O)CN2CCN(C(=O)c3ccco3)CC2)sc2c1CCCCC2	2	-2	51*	0	18	16	56*
CCc1ccc(CN(C)C(=O)C2CCC(=O)N(CC3CCCCC3)C2)cc1 (stereo not drawn)	7	-1	-3	5	1	16	/
CCCCCCCCNC(=S)NCCN1CCCCC1	/	1	/	/	/	/	/
NC(=O)C1CCN(c2ncnc3c2c(-c2ccccc2)cn3-c2ccccc2)CC1	5	-2	17*	-2	18	13	19*
